According to PubChem BioAssay (NCI):
Compounds without any hit were thinned out: in the full panel of roughly 79,000, 15% have a hit. Activity calls are given as the source filed them. Rule as the data show it: active = growth inhibition above about 70%; inactive = the rest.

Assay: NCI Yeast Anticancer Drug Screen. Data for the bub3 strain (AID 167)
Details: S. cerevisiae bub3 mutant strain, at 50.0 µM, hits give high values
How it was run: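 Yeast carrying a defined mutation is treated with each compound, and growth is compared with that of vehicle-exposed cells to give inhibition.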

Compound | growth inhibition
C[N+]1(C)CCOC(O)(c2ccccc2)C1 (configuration not stated) | -59.1% (inactive)
O=C(CCc1n[nH]c(=S)o1)Nc1ccccc1 | 14.1% (inactive)
COc1ccc(/C=C\c2cccc(Cl)c2)cc1 | -13.3% (inactive)
N#CSCc1c(Cl)c(Cl)c(CSC#N)c(Cl)c1Cl | 5.85% (inactive)
Nc1ncnc2c1ccn2C1OC2COP(=O)(O)OC2C1O (configuration not stated) | -18.3% (inactive)
CCc1ccc(/C(C#N)=C/c2cccc3ccccc23)cc1 | 4.05% (inactive)
CCOC(=O)c1c(O)nc2sc3ccccc3n2c1=O | 13.6% (inactive)
COC(=O)C(CCc1ccc([N+](=O)[O-])cc1)(CCc1ccc([N+](=O)[O-])cc1)C(C)=O | 19.7% (inactive)
O=C(O)C1CSC2(CCCN(Cc3ccccc3)C2)N1 (configuration not stated) | -17.1% (inactive)
CC1OC(n2cc(Cl)c(=O)[nH]c2=O)C=C(OC(=O)c2ccccc2)C1=O (configuration not stated) | -22.4% (inactive)
O=[N+]([O-])c1ccc(S(=O)(=O)c2ccc(NCN3CCCCC3)cc2)cc1 | 13.7% (inactive)
O=[N+]([O-])C1C2C=CC(C2)[C@H]1c1ccco1 (some centres not stated) | -14.8% (inactive)
Cc1cc(N(CCC#N)CCC#N)ccc1/C=C1N=C(/C=C\c2ccccc2)N(c2ccc(C(=O)O)cc2)C\1=O | -16.4% (inactive)
COc1cc(OC)c(NC(N)=O)cc1Cl | 5.75% (inactive)
CN(C)CCOc1ccccn1 | -21.7% (inactive)
COC(=O)NN=C1C(C)(C)C(=O)C1(C)C | -29.4% (inactive)
CCC1OC(=O)CC(O)C(C)C(OC2OC(C)CC(N(C)C)C2O)C(CC=O)CC(C)C(=O)/C=C/C2(C)OC2C1C (configuration not stated) | -14% (inactive)
